Our source for the outcome and AC50 values is PubChem BioAssay (EPA / NIEHS).

A word on the AC50: it is the midpoint of the concentration-response curve, whichever way the signal moves.

Read-out in test [1]: Monokine induced gamma interferon (MIG), CXCL9 (gene 4283)
Kind of test: BSK_3C_MIG: BioMAP Diversity Plus: 3C Assay for Monokine induced gamma interferon (MIG) Biomarker Activity (AID 2283021). The settings on record: primary human endothelial cells (HUVEC); actives raise or lower the signal. In outline: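 ELISA-measured MIG in dosed HUVEC 3C cultures at 24 h, analysed by bidirectional fitting with DMSO defining baseline activity.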

The nature of test [2]: BSK_3C_SRB: Viability Assessment in the BioMAP Diversity Plus: 3C Assay (AID 2283023).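 Further: cells read 24 h after compound dosing; fitted both ways against DMSO so a hit may be signal rise or drop.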 The conditions noted are these: primary human endothelial cells (HUVEC). In outline:
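Overt cytotoxicity is gauged in parallel confluent HUVEC cultures by SRB total-protein staining at the time of biomarker measurement, 24 h after dosing. Gain or loss of signal is fitted versus DMSO.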

Read-out in test [3]: Matrix Metallopeptidase 1 (MMP1), MMP1 (gene 4312)
Kind of test: BSK_BE3C_MMP1: BioMAP Diversity Plus: BE3C Assay for Matrix Metallopeptidase 1 (MMP1) Biomarker Activity (AID 2283024). The settings on record: primary human bronchial epithelial cells; actives raise or lower the signal. In outline:
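In this multiplexed primary-cell system, human bronchial epithelium received chemicals for 24 h before an ELISA for MMP1. Values reflect bidirectional fits normalised to the DMSO baseline.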

Test [4] can be described thus: BSK_3C_Vis: BioMAP Diversity Plus: 3C Assay for Morphology Visualization (AID 2283025).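 Further: fitted both ways so gain or loss versus DMSO counts.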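 On AC50: light microscopy image of cell morphology used as background control.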 The conditions noted are these: primary human endothelial cells (HUVEC). In outline: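 Light-microscopy morphology readout, 24 h exposure, human primary umbilical vein endothelium; analysed relative to DMSO with bidirectional fitting.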
Read-out in test [5]: Pselectin, SELP (gene 6403)
The test is described as follows: BSK_4H_Pselectin: BioMAP Diversity Plus: 4H Assay for Pselectin Biomarker Activity (AID 2283026). The conditions noted are these: primary human endothelial cells (HUVEC); actives raise or lower the signal. The procedure, abridged:
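Bidirectional fits against DMSO gave the endpoint. Cells: primary human umbilical vein endothelium, chemical-treated for 24 h before ELISA detection of P-selectin.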

A short description of test [6]: BSK_4H_SRB: Viability Assessment in the BioMAP Diversity Plus: 4H Assay (AID 2283027).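 Further: cells exposed to compound for 24 h before staining.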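 On AC50: curves fitted both ways versus DMSO so AC50 may be loss or gain.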 The settings on record: primary human endothelial cells (HUVEC). The procedure, abridged:
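HUVEC, 24 h post-dose; 10% TCA fix, 0.1% SRB stain, A560 nm. Total protein = overt cytotoxicity, parallel to biomarker read. Bidirectional fit vs DMSO baseline.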

Test [7] in a line: BSK_BE3C_SRB: Viability Assessment in the BioMAP Diversity Plus: BE3C Assay (AID 2283028).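 On AC50: fitted both ways so AC50 may mark signal gain or loss versus DMSO.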 The settings on record: primary human bronchial epithelial cells. In outline:
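SRB total-protein staining (0.1%, after TCA fixation) of chemically dosed human bronchial epithelial primary cells at 24 h; DMSO serves as the negative control for bidirectional curve fitting.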

Read-out in test [8]: Thrombomodulin, THBD (gene 7056)
Kind of test: BSK_3C_Thrombomodulin: BioMAP Diversity Plus: 3C Assay for Thrombomodulin Biomarker Activity (AID 2283029). The conditions noted are these: primary human endothelial cells (HUVEC); actives raise or lower the signal. In outline: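 In a multiplexed primary-cell system, human umbilical vein endothelium received chemical and was assayed 24 h later for thrombomodulin by ELISA. Parallel cultures were SRB-stained (0.1% SRB after 10% TCA fixation, read at 560 nm) to flag cytotoxicity.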

Read-out in test [9]: Urokinase-type plasminogen activator receptor (uPAR), PLAUR (gene 5329)
Kind of test: BSK_4H_uPAR: BioMAP Diversity Plus: 4H Assay for Urokinase-type plasminogen activator receptor (uPAR) Biomarker Activity (AID 2283030). The settings on record: primary human endothelial cells (HUVEC); actives raise or lower the signal. In outline:
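Endpoint derived via bidirectional curve fitting against DMSO baseline; readout was ELISA detection of uPAR on umbilical vein endothelial cells at 24 h post-treatment, with SRB-stained parallel cultures assessing cytotoxicity.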

Read-out in test [10]: Vascular endothelial growth factor receptor 2 (Homo sapiens) (UniProt P35968)
Kind of test: BSK_4H_VEGFRII: BioMAP Diversity Plus: 4H Assay for Vascular endothelial growth factor receptor 2 (VEGFR2) Biomarker Activity (AID 2283031). The conditions noted are these: primary human endothelial cells (HUVEC); actives raise or lower the signal. In outline:
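In this multiplexed HUVEC system, biomarker ELISA was performed after 24 h chemical exposure. Parallel SRB staining (TCA fixation, 560 nm) tracked cytotoxicity; DMSO served as baseline.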

Read-out in test [11]: Human Leukocyte Antigen - DR isotype (HLADR), HLA-DRA (gene 3122)
The test is described as follows: BSK_BE3C_HLADR: BioMAP Diversity Plus: BE3C Assay for Human Leukocyte Antigen - DR isotype (HLADR) Biomarker Activity (AID 2283032). The settings on record: primary human bronchial epithelial cells; actives raise or lower the signal. In outline:
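BioMAP BE3C format: human bronchial epithelium, 24 h compound treatment, ELISA detection of HLA-DR, with bidirectional analysis relative to DMSO.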

Read-out in test [12]: Vascular cell adhesion molecule 1 (VCAM1), VCAM1 (gene 7412)
Kind of test: BSK_4H_VCAM1: BioMAP Diversity Plus: 4H Assay for Vascular cell adhesion molecule 1 (VCAM1) Biomarker Activity (AID 2283033).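 On outcome: cell-surface VCAM-1 protein measured by ELISA.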 The settings on record: primary human endothelial cells (HUVEC); actives raise or lower the signal. In outline:
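In this human endothelial (HUVEC) system, biomarker ELISA was run 24 h after compound addition, and total protein in parallel wells was assessed by SRB at 560 nm; DMSO served as negative control.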

Read-out in test [13]: Interferon-gamma inducible Protein 10 (IP10), CXCL10 (gene 3627)
Kind of test: BSK_BE3C_IP10: BioMAP Diversity Plus: BE3C Assay for Interferon-gamma inducible Protein 10 (IP10) Biomarker Activity (AID 2283034). The settings on record: primary human bronchial epithelial cells; actives raise or lower the signal. In outline: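 BE3C cells (human bronchial epithelial, primary); 24 h exposure; ELISA for IP-10; DMSO-referenced bidirectional fit.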

Read-out in test [14]: Monokine induced gamma interferon (MIG), CXCL9 (gene 4283)
The test is described as follows: BSK_BE3C_MIG: BioMAP Diversity Plus: BE3C Assay for Monokine induced gamma interferon (MIG) Biomarker Activity (AID 2283035).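 On outcome: MIG protein measured by ELISA in BE3C cultures after 24 h of dosing.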 The settings on record: primary human bronchial epithelial cells; actives raise or lower the signal. The procedure, abridged:
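Dose cells (human primary bronchial epithelial), incubate 24 h, quantify MIG by ELISA, then fit concentration–response in both directions relative to DMSO control.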

Read-out in test [15]: Transforming growth factor beta 1 (TGFb1), TGFB1 (gene 7040)
Kind of test: BSK_BE3C_TGFb1: BioMAP Diversity Plus: BE3C Assay for Transforming growth factor beta 1 (TGFb1) Biomarker Activity (AID 2283036;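 further: TGF-b1 protein level measured by ELISA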). The settings on record: primary human bronchial epithelial cells; actives raise or lower the signal. In outline:
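TGF-b1 measured via ELISA, 24 h after chemical dosing of human bronchial epithelial cells (BE3C). Overt cytotoxicity assessed in parallel by SRB (0.1%, TCA-fixed, 560 nm); analysis bidirectional relative to DMSO.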

Read-out in test [16]: Plasminogen activator inhibitor-1 (PAI1), SERPINE1 (gene 5054)
The test is described as follows: BSK_BE3C_PAI1: BioMAP Diversity Plus: BE3C Assay for Plasminogen activator inhibitor-1 (PAI1) Biomarker Activity (AID 2283037). The conditions noted are these: primary human bronchial epithelial cells; actives raise or lower the signal. The procedure, abridged: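 In this multiplexed primary-cell system, bronchial epithelial cells receive test chemical and are sampled at 24 h. PAI-1 is read by ELISA, with DMSO serving as negative control for bidirectional fitting.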

Read-out in test [17]: urokinase plasminogen activator (uPA), PLAU (gene 5328)
Kind of test: BSK_BE3C_uPA: BioMAP Diversity Plus: BE3C Assay for urokinase plasminogen activator (uPA) Biomarker Activity (AID 2283038).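 On outcome: uPA protein level quantified by ELISA in cell cultures; uPA read one day after compound addition.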 The conditions noted are these: primary human bronchial epithelial cells; actives raise or lower the signal. In outline: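 Using confluent primary human lung bronchial epithelial cultures, we dosed chemicals, waited 24 h, then ran a uPA ELISA, fitting bidirectionally against DMSO.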

Read-out in test [18]: Urokinase-type plasminogen activator receptor (uPAR), PLAUR (gene 5329)
Kind of test: BSK_BE3C_uPAR: BioMAP Diversity Plus: BE3C Assay for Urokinase-type plasminogen activator receptor (uPAR) Biomarker Activity (AID 2283039).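 On outcome: uPAR protein level measured by ELISA on the cells; cells exposed to compound for one day before measurement.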 The conditions noted are these: primary human bronchial epithelial cells; actives raise or lower the signal. In outline: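 Chemically treated human bronchial epithelial cells (lung primary) are assayed for uPAR by ELISA after 24 h, with data fitted in both directions using DMSO as negative control.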

Read-out in test [19]: Interleukin-6 (IL6), IL6 (gene 3569)
Kind of test: BSK_CASM3C_IL6: BioMAP Diversity Plus: CASM3C Assay for Interleukin-6 (IL6) Biomarker Activity for (AID 2283040). The conditions noted are these: primary human coronary artery smooth muscle cells; actives raise or lower the signal.

In test [20] the target is human Vitamin D Receptor (VDR), VDR (gene 7421) (UniProt P11473). The test is described as follows: ATG_VDR_TRANS: Attagene TRANS-FACTORIAL HepG2 Assay for human Vitamin D Receptor (VDR) (AID 2283022; active means hit-call score of the fitted dose curve at least 0.9, where 1 is the maximum). In outline: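 Multiplexed TRANS reporter in HepG2; 24 h treatment; reporter mRNA by RT-PCR plus capillary electrophoresis; upregulation scored relative to DMSO.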

Results filed as inconclusive are left out. Active and inactive are the calls of the source. How the source made its calls, unless noted: active means hit-call score of the fitted dose curve at least 0.9, where 1 is the maximum; inactive means score below 0.9.

Sequence of human Vitamin D Receptor (VDR), VDR (gene 7421) (P11473 whole entry, looked up): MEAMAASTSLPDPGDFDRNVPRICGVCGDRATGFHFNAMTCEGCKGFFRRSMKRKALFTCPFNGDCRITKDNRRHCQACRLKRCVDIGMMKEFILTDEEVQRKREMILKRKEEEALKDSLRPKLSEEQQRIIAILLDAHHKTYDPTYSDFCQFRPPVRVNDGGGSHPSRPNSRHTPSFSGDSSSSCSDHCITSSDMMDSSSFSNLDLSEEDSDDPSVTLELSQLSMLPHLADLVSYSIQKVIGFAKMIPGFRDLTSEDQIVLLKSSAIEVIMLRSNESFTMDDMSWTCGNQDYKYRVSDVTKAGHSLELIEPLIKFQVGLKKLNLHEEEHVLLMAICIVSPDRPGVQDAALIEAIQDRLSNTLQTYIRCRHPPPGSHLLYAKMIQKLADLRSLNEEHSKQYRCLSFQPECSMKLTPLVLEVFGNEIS

For `CCCCCCCCCC=O`, the outcome in [1], in test [2], in [3], in test [4], in test [5] and in test [6] was inactive. Besides, the result in test [7], in [8], in test [9], in test [10], in test [12] and in [14] was inactive. For the same compound, the outcome in test [15], in test [16], in test [17], in test [18] and in [19] was inactive. The AC50 in test [11] and in [13] was 20 µM (active) each time.
In the case of `OC1OC[C@@H](O)[C@H](O)[C@H]1O` (some centres not stated), the outcome in test [1], in [2], in test [3], in [5], in [6] and in [7] was inactive. The outcome in test [8], in test [9], in test [10], in [11], in [12] and in test [13] was inactive. Besides, the result in test [14], in test [16], in [17], in [18] and in [19] was inactive.
Regarding `c1ccc(CCCc2ccccn2)cc1`, the compound was classed as inactive in test [20].
Take `Cc1ncc([N+](=O)[O-])n1C`: the result in [20] was inactive.
Still for that read-out and setting: next, `CCCCc1ccc(N)cc1`: “inactive”.
Same read-out and setting: next, `CN(C)CCCN`: “inactive”; `C=C(C)C(=O)O`: “inactive”; `Cc1ccc2ccccc2n1`: “inactive”.
With `OCCOCCOCCOCCO`, the outcome in test [20] was inactive.
For `Cc1ccc(O)c(C(C)(C)C)c1`, the outcome in test [1], in [10], in test [15] and in [16] was inactive. Besides, the AC50 was 25 µM (active) in test [2]; 28.3 µM (active) in test [3]; 13.4 µM (active) in test [4]; 34.3 µM (active) in test [5]; 33.5 µM (active) in test [6]; 31.9 µM (active) in test [7]. Moreover, the AC50 in test [8] is 30.8 µM (active); in test [9] it was 28.2 µM (active); in test [11] it was 30.5 µM (active); in [12], 30.5 µM (active); in test [13] it was 36.8 µM (active); in [14] it was 35 µM (active). The AC50 is 31.6 µM (active) in test [17], 20 µM (active) in test [18] and 10.6 µM (active) in test [19].
